Values joined by “and” are separate entries in the source; they are usually repeats but may differ in a detail not shown here. Equal entries are not always repeated. Some compounds were tested as several samples or in several runs, with calls that do not always agree. Active and inactive are the calls of the source. How the source made its calls: active means hit-call score of the fitted dose curve at least 0.9, where 1 is the maximum; inactive means score below 0.9.

Read-out in the assay: Intercellular Adhesion Molecule 1 (ICAM1), ICAM1 (gene 3383)
The assay can be described thus: BSK_3C_ICAM1: BioMAP Diversity Plus: 3C Assay for Intercellular Adhesion Molecule 1 (ICAM1) Biomarker Activity (AID 2283003). To be noted: primary human endothelial cells (HUVEC); actives raise or lower the signal. As to the method: BSK_3C is a cell-based, multiplexed-readout assay that uses umbilical vein endothelium, a human vascular primary cell, with measurements taken at 24 hours after chemical dosing in a 96-well plate.BSK_3C_ICAM1 is an assay component measured in the BSK_3C assay. It measures ICAM-1 antibody related to regulation of gene expression using ELISA technology.Data from the assay component BSK_3C_ICAM1 was analyzed into 1 assay endpoint. This assay endpoint, BSK_3C_ICAM1, was analyzed with bidirectional fitting relative to DMSO as the negative control and baseline of activity. Using a type of binding reporter, gain or loss-of-signal activity can be used to understand changes in the signaling as they relate to the gene ICAM1. Furthermore, this assay endpoint can be referred to as a primary readout, because this assay has produced multiple assay endpoints where this one serves a signaling function. To generalize the intended target to other relatable targets, this assay endpoint is annotated to the cell adhesion molecules intended target family, where the subfamily is Immunoglobulin CAM.
The levels of cell surface (or secreted, indicated by the prefix "s") biomarker endpoints were measured by ELISA. Overt cytotoxicity to cells in confluent adherent cultures (all systems other than the BT system) was assessed by measuring total protein levels using sulforhodamine B (SRB) staining in parallel cultures at the time of biomarker measurements, indicated as SRB endpoints. For proliferation assays for adherent cell types, individual cell types are cultured at sub-confluence and relative cell numbers quantified by SRB staining at time points optimized for each system (48 h: 3C and CASM3C systems; 72 h: BT and HDF3CGF systems; 96 h: SAg system). SRB was performed by staining cells with 0.1% SRB after fixation with 10% TCA and reading wells at 560 nm.Viability and proliferation of PBMC (T cells) was quantified by Alamar Blue reduction for the SAg and BT systems. For PBMC viability (referred to as PBMC Cytotoxicity within the assay endpoint names), cells were plated (75,000/well in a 96-well plate) and then chemical samples added for 1 h before addition of activators, SEB and TSST-1 (20 ng/mL final concentration each). Cells were incubated for 90 h. Then, Alamar Blue (20 uL/well) (Invitrogen, Cat DAL1100) was added for 6 h, and the plates were read with a fluorescence microplate reader at 546/580 nm (excitation/emission). For PBMC proliferation, cells were plated and activated as above but incubated for only 16 h prior to addition of Alamar Blue. Plates were read after 6 h.
For `CCCCCCCCCCCCCCCC[N+](C)(C)Cc1ccccc1`, the AC50 is 2.35 µM (active).
Turning to `OCC(F)(F)C(F)(F)C(F)(F)C(F)(F)C(F)(F)C(F)F`, the outcome was inactive.
For `O=C(O)C(F)(F)C(F)(F)C(F)(F)C(F)(F)C(F)(F)C(F)(F)C(F)(F)C(F)(F)C(F)(F)C(F)(F)C(F)(F)C(F)(F)C(F)(F)F`, the outcome was inactive.
For the compound `O[Si](c1ccccc1)(c1ccccc1)c1ccccc1`, the result was inactive.
As to `CCCCC(CC)COP(=O)(O)OCC(CC)CCCC` (stereo not given), the result was inactive.
Take `Cc1ccc(S(=O)(=O)OCC(F)(F)C(F)(F)C(F)(F)C(F)(F)C(F)(F)C(F)F)cc1`: the outcome was inactive.
On the same count and under the same terms, under `OCCCC(F)(F)C(F)(F)C(F)(F)F` stands “inactive”; under `FC(F)(F)C(F)(F)C(F)(F)C(F)(F)CCI`, “inactive”.
Same read-out and setting: the value for `OCC(F)(F)C(F)(F)C(F)(F)F` was “inactive”; that for `Nc1ccc([N+](=O)[O-])cc1O` was “inactive”.
Turning to `OCC(F)(F)C(F)(F)C(F)(F)C(F)(F)C(F)(F)C(F)(F)F`, the outcome was inactive and the AC50 is 46.4 µM (active).
With `C#C[C@]1(O)CC[C@H]2[C@@H]3CCc4cc(OC)ccc4[C@H]3CC[C@@]21C`, the outcome was inactive.
On the same count and under the same terms, under `CC(CCl)OP(=O)(OC(C)CCl)OC(C)CCl` (stereo not given) stands “inactive”.
On the same count and under the same terms, under `FC1CC(F)(F)C(F)(F)C1(F)F` (stereo not given) stands “inactive”; under `CS(C)(=O)=O`, “inactive”; under `O=S(=O)(O)C(F)(F)C(F)(F)C(F)(F)C(F)(F)C(F)(F)C(F)(F)C(F)(F)F`, “inactive”.
On the same count and under the same terms, the value for `FC(F)(F)C(F)(F)C(F)(F)C(F)(F)C(F)(F)CCI` was “inactive”; that for `CC(C)(C)C(=O)CC(=O)C(F)(F)C(F)(F)C(F)(F)F` was “inactive”.
With `O=C(O)C(F)(F)C(F)(F)C(F)(F)F`, the result was inactive.
For the compound `C=CC(=O)OCC(F)(F)C(F)(F)C(F)(F)C(F)(F)C(F)(F)C(F)(F)C(F)(F)F`, the result was inactive.
In the case of `C=CC(=O)OCC(F)(F)C(F)(F)C(F)(F)C(F)(F)COC(=O)C=C`, the half-maximal activity concentration (AC50) was 47.1 µM (active) and 48.3 µM (active).
Turning to `O=C(O)C(F)(F)C(F)(F)F`, the result was inactive.
Still for that read-out and setting: the value for `O=C(O)C(F)(F)C(F)(F)C(F)F` was “inactive”; that for `FC(F)(F)C(F)(F)C(F)(F)C(F)(F)C(F)(F)C(F)(F)CCS` was “inactive”; that for `C=CC/C=C/C/C=C/C/C=C/C` was “inactive”.
Same read-out and setting: under `C=C(C)C(=O)OCCC(F)(F)C(F)(F)C(F)(F)C(F)(F)C(F)(C(F)(F)F)C(F)(F)F` stands “inactive”.
Still for that read-out and setting: under `O=C(O)C(F)(F)C(F)(F)OC(F)(F)F` stands “inactive”; under `O=C(O)C(F)(OC(F)(F)C(F)(OC(F)(F)C(F)(F)C(F)(F)F)C(F)(F)F)C(F)(F)F` (stereo not given), “inactive”.
Take `CCCCCCOC(=O)c1ccccc1O`: the AC50 is 38.6 µM (active) and 47 µM (active).
For the compound `CCCCOCCOCCOC(=O)CCCCC(=O)OCCOCCOCCCC`, the result was inactive.
Same read-out and setting: under `C=CC(F)(F)C(F)(F)C(F)(F)C(F)(F)C(F)(F)C(F)(F)C(F)(F)C(F)(F)C=C` stands “inactive”; under `CCO[Si](CCC(F)(F)C(F)(F)C(F)(F)C(F)(F)C(F)(F)C(F)(F)F)(OCC)OCC`, “inactive”.
Same read-out and setting: the value for `CCCCCCCOC(=O)c1ccccc1C(=O)OCCCCCCC` was “inactive”; that for `FC(F)(F)C(F)(F)C(F)(F)N(C(F)(F)C(F)(F)C(F)(F)F)C(F)(F)C(F)(F)C(F)(F)F` was “inactive”; that for `FC(F)(F)C(F)(F)C(F)(F)C(F)(F)C(F)(F)C(F)(F)C(F)(F)I` was “inactive”.
For `O=C(O)C(F)(F)C(F)(F)C(F)(F)C(F)(F)C(F)(F)C(F)(F)C(F)(F)C(F)(F)C(F)(F)C(F)(F)C(F)(F)C(F)(F)F`, the outcome was inactive.
The same measure, in the same setting: under `CCCCCCCCC(F)(F)C(F)(F)C(F)(F)C(F)(F)C(F)(F)C(F)(F)F` stands “inactive”; under `OCC(F)(F)C(F)(F)C(F)(F)C(F)F`, “inactive”.
Same read-out and setting: the value for `O=C(O)C(F)(F)C(F)(F)C(F)(F)C(F)(F)C(F)(F)C(F)(F)C(F)(F)C(F)(F)Cl` was “inactive”.

Usually AC50 stands for the midpoint of the concentration-response curve, whichever way the signal moves.

The values above are taken from PubChem BioAssay (EPA / NIEHS).
